Compound activity deposited in PubChem by National Center for Advancing Translational Sciences (NCATS).
This is one part of a sample in which hits are shown more often than they occur.
TexasRed fluor = Total Fluorescence Counterscreen for Inhibitors of the Interaction of Thyroid Hormone Receptor and Steroid Receptor Coregulator 2; Potency, µM (titrated, usually from 106 µM); hit rate 0.29% among 280,000; TRb/SRC2 Texas Red total fluorescence interference; active means well fitted curve in either direction with a large enough effect; inconclusive means small, poorly fitted or top-dose-only effect
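Flags fluorescent or light-absorbing compounds by total fluorescence, S + 2P, at 555 nm excitation and 632 nm emission. Mixture: 20 nM Texas Red SRC2 peptide, 0.6 uM human TRb LBD, 1 uM T3, 5% DMSO; compound exposure 5 h at ambient temperature.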
TRb SRC2 PPI = qHTS for Inhibitors of the Interaction of Thyroid Hormone Receptor and Steroid Receptor Coregulator 2; hit rate 0.065% among 280,000; Thyroid hormone receptor beta (Homo sapiens), P10828; AID 1469, 2008; Potency, µM (highest dose often 106 µM), hits mostly inhibitors; TRbeta-SRC2 peptide binding, fluorescence polarization; receptor liganded with 1 µM T3; active means well fitted inhibition curve with a large enough effect; inconclusive means small, poorly fitted or top-dose-only effect, or effect the other way; further: nearly all actives have a fitted effect of over 50% in size
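Fluorescence polarization of 20 nM Texas Red SRC2 peptide with 0.6 uM human TRb ligand-binding domain, in Tris buffer with 1uM T3 and 5% DMSO. Incubated 5 hr ambient; normalized to unbound and bound controls.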
ERG Ets-DNA blk = qHTS for Small Molecule Inhibitors of the ERG Ets/DNA interaction; hit rate 0.028% among 370,000; AID 624246, 2012; Potency, µM (titrated, usually from 76.9 µM), most hits filed as inhibitors; fluorescence polarization, His-ERG Ets domain / labelled DNA; Transcriptional regulator ERG (Homo sapiens), P11308; active means well fitted inhibition curve with a large enough effect in the polarisation, with a control signal flat; inconclusive means small, poorly fitted or top-dose-only effect, or effect the other way, or a change in a side signal; inactive means no such curve, though single readings can be large or run the other way; the % refers to the polarisation;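 further: polarization taken with two DNA probes labelled with fluorescein and Texas red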
Target sequence (P11308 whole entry, looked up, the tested form may be a part): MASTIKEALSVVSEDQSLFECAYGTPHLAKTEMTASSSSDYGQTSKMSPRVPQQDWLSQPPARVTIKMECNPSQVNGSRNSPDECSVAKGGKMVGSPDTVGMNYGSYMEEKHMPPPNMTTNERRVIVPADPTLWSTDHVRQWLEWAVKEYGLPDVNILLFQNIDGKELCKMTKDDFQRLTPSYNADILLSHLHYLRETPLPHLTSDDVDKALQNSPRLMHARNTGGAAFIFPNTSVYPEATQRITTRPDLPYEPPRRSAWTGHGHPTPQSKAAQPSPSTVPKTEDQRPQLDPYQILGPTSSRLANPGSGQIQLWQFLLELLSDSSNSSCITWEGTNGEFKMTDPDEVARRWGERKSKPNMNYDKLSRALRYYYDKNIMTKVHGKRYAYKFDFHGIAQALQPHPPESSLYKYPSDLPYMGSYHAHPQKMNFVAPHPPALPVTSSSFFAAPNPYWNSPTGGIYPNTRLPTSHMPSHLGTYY
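His-tagged ERG Ets domain (1 uM in the protein solution; 300mM KCl, 50mM Tris-HCl, 1mM EDTA, 1mM DTT, pH 7.5) received compound, then a probe mix of 5 nM fluorescein-DNA and 100nM Texas-615-DNA. Fluorescence polarization was read for both dyes.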
A number is an active result; – = inactive; ? = inconclusive; · = no result given; ! = a repeat was not active; [ ] = dose if it differs, or a comment.

SMILES | TexasRed fluor | TRb SRC2 PPI | ERG Ets-DNA blk
Nc1c(C(=O)Nc2ccccc2Br)sc2nc(-c3cccs3)ccc12 | – | – | –
CCC(C)NC(=O)COC(=O)c1csc2c1CCCC2 (stereo not given) | 0.0004µM[quencher] | ? | –
COc1ccc(NC(=O)CN(Cc2ccccc2)S(=O)(=O)c2ccc(C)cc2)cc1Cl | 6.3µM[quencher] | – | –
CN(C)c1ccc2c(-c3ccccc3)c3ccc(=[N+](C)C)cc-3oc2c1 | 0.89µM[fluorescent] | 0.1µM | ·
Nc1ccc(O)c2c1C(=O)c1ccccc1C2=O | – | – | –
COc1ccc(CNC(=O)c2cc(-c3cccs3)nc3ccccc23)c(OC)c1 | 0.022µM[quencher] | – | –
Cc1ccc(C(=O)c2ccccc2)cc1 | – | – | ·
Cc1[nH]c2c(ccc3cccnc32)c1C | – | – | –
Cc1ccc2c(c1)C1C=CCC1C(C(=O)O)N2 (stereo not given) | – | – | ·
Cc1ccc2nc(-c3ccc(NS(C)(=O)=O)cc3)cc(-c3ccccc3)c2c1 | · | · | –
COc1ccc(CNC(=O)c2cc3cccc4c3n2CC(C)S4)cc1 (stereo not given) | – | – | –
C1CCC2(CCCCO2)OC1 | – | – | ·
Cc1cccc(-c2noc(-c3cccnc3NCc3ccccc3Cl)n2)c1 | – | – | –
COC1=C(OC)C(=O)c2ccccc2C1=O | – | – | ·
O=C1C2C(c3ccccc3)CC=CC2C(c2ccc(C(F)(F)F)cc2)N1Cc1ccccc1 (stereo not given) | – | – | ·
CCC(=Nc1ccc(N)cc1)C1=C(O)C(C(=O)OC)C(C)(C)CC1=O (stereo not given) | 45µM[fluorescent] | 28µM | ·
Cc1c(C(=O)N/N=C/c2cccs2)nc2ccccn12 | 178µM[quencher] | – | –
CC(=O)CSc1nnc2cc(C)c3cc(C)cc(C)c3n12 | 25µM[quencher] | – | –
COc1ccc(-c2noc(CCC(=O)Nc3ccccc3Cl)n2)cc1OC | 0.004µM[quencher] | – | –
COc1cccc(/C=C/C(=O)OCC(=O)NCC2CCCO2)c1 (stereo not given) | – | – | –
O=C(CSc1nnc(-c2cccnc2)s1)Nc1ccnc2ccccc12 | – | – | –
Cc1ccc(-c2nc3cccnc3s2)cc1NC(=O)Cc1ccccc1 | 100µM[quencher] | – | –
CC(C)(C)NC(=O)c1oc2ccccc2c1NC(=O)c1ccc(F)cc1 | – | – | –
NC(C(=O)O)C(O)c1ccc(O)c(O)c1 (stereo not given) | – | – | ·
O=C(N/N=C\c1cccs1)c1ccccc1-n1cccc1 | – | – | –
SMILES | TexasRed fluor | TRb SRC2 PPI | ERG Ets-DNA blk
Cc1ccc(-c2csc(N3N=C(c4ccccc4)/C(=C\c4ccc(N(C)C)cc4)C3=O)n2)cc1 | 40µM[quencher] | ? | ·
Cl[Si](Cl)(Cl)c1ccccc1 | – | – | ·
c1coc(-c2nc(-c3ccco3)c(-c3ccco3)nc2-c2ccco2)c1 | 13µM[quencher] | – | –
O=C(c1ccccc1)N1CCN(c2ccc(NCc3ccc4c(c3)OCO4)cc2)CC1 | – | – | –
Cc1ccccc1OCCSc1nc(C)c(Cc2ccccc2)c(=O)[nH]1 | 3.2µM[quencher] | ? | –
Cc1cc(/C=N/O)c(C)n1-c1ccccc1 | – | – | –
CCN(Cc1ccccc1)C(=O)c1cc2ccc3cccnc3c2[nH]1 | – | – | –
COCCCn1c(=N)c(C(=O)NC2CCCCC2)cc2c(=O)n3cc(C)ccc3nc21 | – | – | –
CC(C)CNC(=S)NNC(=O)c1csc2c1CCCC2 | – | – | –
COc1cc(N=C2C(=O)N3c4c(cccc42)C(C)=CC3(C)C)cc(OC)c1 | – | – | –
CC1=CC(C)(C)N2C(=O)C(=Nc3ccc(O)cc3)c3cccc1c32 | – | 35µM | ?
C=C(C)C(=O)OCCOCCOCCOC(=O)C(=C)C | – | – | ·
CCc1ccc2occ(CC(=O)Nc3ccc(OC)c(Cl)c3)c2c1 | 0.089µM[quencher] | – | –
CC1=NN(c2cccc(F)c2)C(=O)/C1=C/c1ccc(N(C)C)cc1 | · | · | –
Cc1cccc(OCCc2c(C)[nH]c(=S)[nH]c2=O)c1 | – | – | 28µM
Cc1ccc(NC(=O)Cc2ccc(Cl)c(Cl)c2)cc1S(=O)(=O)N(C)C | – | – | –
CC(=O)Nc1cc(OC(C)=O)c2nonc2c1OC(C)=O | – | 1.6µM | –
O=S(c1ccc(Cl)cc1)c1cc(Cl)c(Cl)cc1Cl (stereo not given) | – | – | ·
O=C(O)CCCCCCC(=O)O | – | – | ·
COCCCNC(=O)C1CCN(C(=O)c2cnn(-c3ccccc3)c2-n2cccc2)CC1 | – | – | –
COC(=O)c1ccc(NC(=O)CN(Cc2ccccc2)S(=O)(=O)c2ccc(C)cc2)cc1 | – | – | –
CC(=O)Nc1nonc1NC(C)=O | – | – | –
O=C(NCc1ccccc1Cl)C1CCN(S(=O)(=O)c2ccc3c(c2)CCCN3C(=O)C2CCC2)CC1 | – | – | –
Cc1ccc2c(c1)N(CC(=O)NCc1ccccc1Br)C(=O)c1cccnc1O2 | – | – | –
CC(=O)c1ccc(OC2C(O)COC2/C=C/c2ccc(Cl)cc2)cc1 (stereo not given) | –[11.2 µM] | –[11.2 µM] | ·
SMILES | TexasRed fluor | TRb SRC2 PPI | ERG Ets-DNA blk
COc1ccc(CC(=O)Nc2cc(-c3nc4cccnc4s3)ccc2C)cc1 | ? | – | –
CCc1ccc2occ(CC(=O)NCc3ccccc3)c2c1 | – | – | –
Cc1cccc(NC(=O)c2ccc(CN3CC(=O)N4CCCCC4C3=O)cc2)c1C (stereo not given) | ? | – | –
CCN1/C(=C/C=C/c2sc3ccccc3[n+]2CC)Sc2ccccc21 | · | · | –
O=C(NCc1ccc(F)cc1)c1nnc(Cc2cccc(F)c2)o1 | ? | – | –
COc1ccc(OC)c(CNC(=O)c2cc(-c3ccc(Cl)s3)nc3ccccc23)c1 | ? | – | –
CC(CNC(=O)CN1C(=O)c2cccnc2Oc2ccc(Cl)cc21)c1ccccc1 (stereo not given) | – | – | –
O=C(O)C1Nc2c(O)cc(Cl)c([N+](=O)[O-])c2C2C=CCC12 (stereo not given) | 13µM[quencher] | ? | –
CCCCC1CN2C(CCC(C)C2c2ccc(Br)cc2)C(=O)O1 (stereo not given) | –[11.2 µM] | –[11.2 µM] | ·
CCN1/C(=C/C=C/c2oc3ccc(-c4ccccc4)cc3[n+]2CC)Oc2ccc(-c3ccccc3)cc21 | – | – | 32µM
O=C(NCCc1ccccc1)C1CCN(C(=O)c2sccc2-n2cccc2)CC1 | – | – | –
CC[C@H](C)[C@H](NC(=O)[C@H](Cc1ccc(O)cc1)NC(=O)[C@@H](NC(=O)[C@H](CCCN=C(N)N)NC(=O)[C@@H](N)CC(=O)O)C(C)C)C(=O)N[C@@H](Cc1cnc[nH]1)C(=O)N1CCC[C@H]1C(=O)N[C@@H](Cc1ccccc1)C(=O)N[C@@H](Cc1cnc[nH]1)C(=O)N[C@@H](CC(C)C)C(=O)O | ? | – | ·
COc1ccc(-c2noc(-c3ccc(C)cc3Cl)n2)cc1OC | 0.13µM[quencher] | – | –
O=C(NCc1cccc(F)c1)C1CCN(C(=O)c2sccc2-n2cccc2)CC1 | 25µM![quencher] | – | –
CCCCc1c(C)[nH]c(=S)[nH]c1=O | – | – | –
CC(C)Oc1ccc(CNC(=O)CN2C(=O)c3cccnc3Oc3ccc(Cl)cc32)cc1 | 20µM[quencher] | – | –
COc1cccc(/C=C/C(=O)OCC(=O)NCC2CCCO2)c1OC (stereo not given) | 71µM[quencher] | – | –
CO[Si](OC)(OC)c1ccccc1 | – | – | ·
Cc1ccc(NC(=O)Cc2ccccc2Cl)cc1S(=O)(=O)N(C)C | 0.1µM[quencher] | – | –
